Laboratory results reported in PubChem BioAssay (Tox21).
Results filed as inconclusive are left out. Activity calls are given as the source filed them. Calls come from the whole dose curve; as a rule, active = well fitted curve in the direction sought with a large enough effect in the repeat runs; inconclusive = weak or mixed curves; inactive = no such curve, though single readings can be large; an effect the other way counts as inactive or inconclusive.

Legend:
[1] = qHTS RealTime-Glo MT Cell Viability Assay in HepG2 cells - 40 hour (AID 1224870); note: nearly all actives have a fitted effect of over 50% in size
Outline: (§1)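 HepG2 cells mixed with RealTime-Glo MT reagents (NanoLuc plus cell-permeant prosubstrate) were seeded at 600 cells/well, incubated 5 h at 37 C/5% CO2, then pinned with compounds in DMSO; nonlytic luminescence tracked viability during 40 h treatment.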

[2] = A CellTox Green Cytotoxicity Assay to monitor cytotoxicity in HEK293 cells - 40 hour (AID 1224871); note: nearly all actives have a fitted effect of over 45% in size
Outline: (§2)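 Read-out: fluorescence of a cell-impermeant cyanine dye staining DNA of dead cells, proportional to cytotoxicity. HEK293, 600 cells/well with reagent, compound (23 nL DMSO) added after 5 h; reads at 0, 8, 16, 24, 32, 40 h.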

[3] = qHTS RealTime-Glo MT Cell Viability Assay in HEK293 cells - 16 hour (AID 1224872); note: nearly all actives have a fitted effect of over 50% in size; note: potency is the fitted concentration of half-maximal effect; for activity change, negative = cytotoxicity: top concentration of the series differs between compounds
Outline: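 Luminescence generated by NanoLuc from substrate produced by living HEK293 cells served as the viability signal. Each value reflects the reading at its stated time point during continuous 40 h compound exposure at 37 C.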

[4] = qHTS RealTime-Glo MT Cell Viability Assay in HepG2 cells - 8 hour (AID 1224873); note: nearly all actives have a fitted effect of over 55% in size
Outline: as §1

[5] = qHTS RealTime-Glo MT Cell Viability Assay in HEK293 cells - 40 hour (AID 1224874); details: RealTime-Glo luminescence; max response: hits give low values; note: nearly all actives have a fitted effect of over 50% in size; note: potency is the fitted concentration of half-maximal effect
Outline: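 Luminescence readout at each listed time point; HEK293, 600 cells/well, RealTime-Glo MT reagent added with cells; compounds pinned (23 nL in DMSO) after 5 h at 37 C; continuous culture at 37 C.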

[6] = A CellTox Green Cytotoxicity Assay to monitor cytotoxicity in HEK293 cells - 24 hour (AID 1224875); note: series mostly up to about 77 µM; nearly all actives have a fitted effect of over 45% in size
Outline: as §2

[7] = A CellTox Green Cytotoxicity Assay to monitor cytotoxicity in HepG2 cells - 16 hour (AID 1224876); note: nearly all actives have a fitted effect of over 45% in size
Outline: (§3)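 HepG2, 600 cells/well premixed w/ CellTox Green; 5 h settle, 37 C/5% CO2; pintool cpd add (DMSO); 37 C, 40 h; fluorescence read at 0, 8, 16, 24, 32, 40 h.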

[8] = qHTS RealTime-Glo MT Cell Viability Assay in HepG2 cells - 32 hour (AID 1224877); note: nearly all actives have a fitted effect of over 55% in size
Outline: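 Tox21 10K library screened in qHTS format on HepG2 cells carrying RealTime-Glo reagents. Compounds were added after a 5 h preincubation, and the luminescent signal from continuous culture was measured repeatedly during 40 h treatment.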

[9] = A CellTox Green Cytotoxicity Assay to monitor cytotoxicity in HepG2 cells - 40 hour (AID 1224879); note: nearly all actives have a fitted effect of over 40% in size
Outline: as §3

[10] = A CellTox Green Cytotoxicity Assay to monitor cytotoxicity in HepG2 cells - 24 hour (AID 1224878); note: nearly all actives have a fitted effect of over 45% in size
Outline: as §3
% is set by controls: 0 for no effect and ±100 for the full control effect.

O=C(CS(=O)Cc1ccco1)NC/C=C\COc1cc(CN2CCCCC2)ccn1 (centres undefined)
inactive: outcome [1] | Potency [2] | Potency [3] | outcome [4] | max response [5] -0.682% | outcome [6] | outcome [7] | outcome [8] | Potency [9]

CCC(C)(CCC(C)C)C(=O)O (centres undefined)
inactive: outcome [1] | Potency [2] | Potency [3] | outcome [4] | max response [5] 2.99% | outcome [6] | outcome [7] | outcome [8] | outcome [10] | Potency [9]

O=S(=O)(O)c1ccc2cc(O)c(S(=O)(=O)O)cc2c1
inactive: outcome [1] | Potency [2] | Potency [3] | outcome [4] | max response [5] -1.21% | outcome [6] | outcome [7] | outcome [8] | Potency [9]

CCOCCOCCOCC
inactive: outcome [1] | Potency [2] | Potency [3] | outcome [4] | max response [5] 4.8% | outcome [6] | outcome [7] | outcome [8] | Potency [9]

C=C(C)C(=O)OCCOP(=O)(O)OCCOC(=O)C(=C)C
inactive: outcome [1] | Potency [2] | Potency [3] | outcome [4] | max response [5] -2.48% | outcome [6] | outcome [7] | outcome [8] | Potency [9]

CCOc1cc([N+](=O)[O-])c(OCC)cc1N1CCOCC1
active: Potency [3] 19.5 µM | Potency [5] 15.5 µM
inactive: outcome [1] | Potency [2] | outcome [4] | outcome [6] | outcome [7] | outcome [10] | Potency [9]

CCCCCCN
inactive: outcome [1] | Potency [2] | Potency [3] | outcome [4] | max response [5] 9.84% | outcome [6] | outcome [7] | outcome [8] | outcome [10] | Potency [9]

CC/C=C\CC1=C(C)CCC1=O
inactive: outcome [1] | Potency [2] | Potency [3] | outcome [4] | max response [5] 0.983% | outcome [6] | outcome [7] | outcome [8] | outcome [10] | Potency [9]

CCCC/C=C/C=C\C=O
inactive: outcome [1] | Potency [2] | Potency [3] | outcome [4] | max response [5] 0.84% | outcome [6] | outcome [7] | outcome [8] | Potency [9]

CCCCC(CC)COCCO (centres undefined)
inactive: outcome [1] | Potency [2] | Potency [3] | outcome [4] | max response [5] -0.338% | outcome [6] | outcome [7] | outcome [8] | Potency [9]

NS(=O)(=O)c1cc2c(cc1Cl)CN(C1CCCCC1)C2=O
active: Potency [3] 10.7 µM | Potency [5] 9.52 µM
inactive: outcome [1] | Potency [2] | outcome [4] | outcome [6] | outcome [7] | outcome [8] | outcome [10] | Potency [9]

N[C@@H](COP(=O)(O)O)C(=O)O
inactive: activity change, negative = cytotoxic [1] 1.81% [at 15.8 µM] | cytotoxicity increase [2] -6.71% [at 15.8 µM] | activity change, negative = cytotoxicity [3] 6.19% [at 15.8 µM] | viability change, negative = cytotoxic [4] 0.974% [at 15.8 µM] | max response [5] 7.08% | activity change [6] -7.17% [at 15.8 µM] | cytotoxicity increase [7] 1.02% [at 15.8 µM] | activity change, negative = cytotoxic [8] 1.44% [at 15.8 µM] | cytotoxicity increase [9] -0.277% [at 15.8 µM]

Oc1ccccc1-c1nnco1
inactive: outcome [1] | Potency [2] | Potency [3] | outcome [4] | max response [5] 2.75% | outcome [6] | outcome [7] | outcome [8] | Potency [9]

CC(CC=O)CCCC(C)(C)O (centres undefined)
inactive: outcome [1] | Potency [2] | Potency [3] | outcome [4] | max response [5] 3.36% | outcome [6] | outcome [7] | outcome [8] | Potency [9]

Cc1cccc(OCC(O)CNC(C)(C)C)c1C (centres undefined)
inactive: outcome [1] | Potency [2] | Potency [3] | outcome [4] | max response [5] 0.394% | outcome [6] | outcome [7] | outcome [8] | Potency [9]
